Cytotoxicity call data for 60 compounds are collected here from the antibiotic and cytotoxicity screens of Wong et al. (2023).

Structures are written as SMILES. About 1,500 (3.8%) of roughly 39,000 compounds were called active. What follows is part of a selection rich in actives, with near analogues and random picks from the rest.

This experiment has as its system HSkMC (human skeletal muscle cells). The experiment can be described thus: cytotoxicity call (relative viability < 0.9). The following applies: 10 µM.
With `COc1ccc(CN(C)C[C@@H]2OCCCC[C@@H](C)Oc3ccc(NC(=O)Nc4cccc5ccccc45)cc3C(=O)N([C@@H](C)CO)C[C@H]2C)cc1`, the cytotoxicity call was “active”.
Regarding `C[C@H](CO)N1C[C@H](C)[C@@H](CN(C)C(=O)Nc2ccc3c(c2)OCCO3)OCc2cnnn2CCCC1=O`, the cytotoxicity call is “inactive”.
For the compound `C[C@@H]1CN([C@H](C)CO)C(=O)c2cccc(NC(=O)Nc3ccc(F)cc3)c2O[C@H]1CN(C)CC1CCCCC1`, the cytotoxicity call was “inactive”.
`C[C@@H]1CN([C@H](C)CO)C(=O)c2cccc(NC(=O)Nc3ccc(F)cc3)c2O[C@@H]1CN(C)C(=O)Nc1ccc(C(F)(F)F)cc1`: the cytotoxicity call was “inactive”.
As for `COc1ccc(S(=O)(=O)Nc2ccc3c(c2)C(=O)N([C@H](C)CO)C[C@H](C)[C@@H](CN(C)C(=O)NC2CCCCC2)OCCCC[C@H](C)O3)cc1`, the cytotoxicity call is “inactive”.
For the compound `COc1ccc([Si](C)(C)[C@H]2[C@H](CCn3cc(CCO)nn3)O[C@@]3(C(=O)N(Cc4cccc(N5C(=O)c6cccc7cccc5c67)c4)c4ccccc43)[C@@H]2C)cc1`, the cytotoxicity call is “inactive”.
For `C[C@H]1CN([C@@H](C)CO)C(=O)c2cccc(NC(=O)Nc3cccc4ccccc34)c2O[C@H]1CN(C)C(=O)Nc1cccc2ccccc12`, the cytotoxicity call was “inactive”.
Turning to `C[C@@H]1CN([C@H](C)CO)C(=O)c2cccc(NC(=O)Nc3ccc(C(F)(F)F)cc3)c2O[C@H]1CN(C)C(=O)Nc1ccc(C(F)(F)F)cc1`, the cytotoxicity call was “inactive”.
On to `C[C@@H]1CN([C@H](C)CO)C(=O)c2c(c3ccccc3n2C)-c2ccccc2CO[C@H]1CN(C)Cc1cccc(C(F)(F)F)c1`, for which the cytotoxicity call is “inactive”.
Regarding `C[C@@H]1CN([C@@H](C)CO)C(=O)c2cc(NS(=O)(=O)c3ccc(F)cc3)ccc2O[C@@H](C)CCCCO[C@@H]1CN(C)C(=O)Nc1ccccc1`, the cytotoxicity call is “inactive”.
Consider `CN(C)CC(=O)N[C@@H]1CC[C@H](CC(=O)NCCN2CCCCC2)O[C@H]1CO`, for which the cytotoxicity call is “inactive”.
As to `O=C(Cc1ccncc1)NCC[C@H]1CC[C@H](NC(=O)C2CCOCC2)[C@H](CO)O1`, the cytotoxicity call was “inactive”.
As to `CO[C@@H]1[C@@H](O[C@@H]2O[C@H](C)[C@@H](O[C@H]3C[C@@](C)(O)[C@@H](OC(=O)CC(C)C)[C@H](C)O3)[C@H](N(C)C)[C@H]2O)[C@@H](CC=O)C[C@@H](C)[C@@H](O)/C=C/C=C/CC(C)OC(=O)C[C@H]1OC(C)=O` (stereo not given in full), the cytotoxicity call was “active”.
Turning to `CC(C)(C)S(=O)N1Cc2cc(C(=O)NCc3ccc(Oc4ccccc4)cc3)nc(-c3cccc(C#CCC4CCCC4)c3)c2[C@@H]1CCO` (stereo not given in full), the cytotoxicity call is “active”.
Turning to `CC(C)NC(=O)N(C)C[C@@H]1Oc2ccc(NS(=O)(=O)c3cccs3)cc2CC(=O)N([C@@H](C)CO)C[C@H]1C`, the cytotoxicity call was “inactive”.
For `C[C@H](CO)N1C[C@H](C)[C@@H](CN(C)Cc2ccc(C(F)(F)F)cc2)Oc2ccc(NC(=O)Nc3ccc4c(c3)OCO4)cc2C1=O` the value was “inactive”; for `O=C(C[C@H]1CC[C@H]2[C@@H](COC[C@@H](O)CN2C(=O)c2cccnc2)O1)NCc1ccc(-c2ccccc2)cc1`, “inactive”.
The result for `COc1cc2ncnc(Oc3cccc(NC(=O)Nc4cc(C(C)(C)C(F)(F)F)on4)c3)c2cc1OC` reads “inactive”; that for `CN(C)CCCNC(=O)[C@@H]1[C@@H](CO)[C@@H]2Cn3c(ccc(-c4cccc(C(=O)N(C)C)c4)c3=O)[C@H]1N2`, “inactive”; that for `CC(C)NC(=O)N(C)C[C@@H]1Oc2ccc(NS(=O)(=O)c3cccs3)cc2C(=O)N([C@H](C)CO)C[C@@H]1C`, “inactive”.
`COc1ccc(S(=O)(=O)N(C)C[C@H]2Oc3ccc(NC(=O)Cn4cnnn4)cc3CC(=O)N([C@@H](C)CO)C[C@H]2C)cc1`: the cytotoxicity call was “inactive”.
With `COc1ccccc1C#Cc1ccc2c(c1)O[C@H](CN(C)Cc1cccnc1)[C@H](C)CN([C@H](C)CO)S2(=O)=O`, the cytotoxicity call was “inactive”.
As to `C[C@H]1CCCCO[C@H](CN(C)Cc2ccccc2)[C@@H](C)CN([C@@H](C)CO)C(=O)c2cc(NC(=O)Nc3ccc(C(F)(F)F)cc3)ccc2O1`, the cytotoxicity call is “active”.
For the compound `COc1ccc(CN(C)C[C@H]2Oc3ccc(NC(=O)Nc4ccc(C(F)(F)F)cc4)cc3C(=O)N([C@@H](C)CO)C[C@H]2C)cc1`, the cytotoxicity call is “active”.
The result for `C=CC1=C(C)c2cc3[nH]c(cc4nc(cc5[nH]c(cc1n2)c(C)c5CCC(=O)O)C(CCC(=O)O)=C4C)c(C)c3C=C` reads “inactive”; that for `C[C@@H]1CCCCO[C@H](CN(C)Cc2ccc(Cl)c(Cl)c2)[C@@H](C)CN([C@H](C)CO)C(=O)c2cc(NS(=O)(=O)c3ccccc3)ccc2O1`, “inactive”.
Consider `C[C@@H]1CN([C@@H](C)CO)C(=O)c2cc(NC(=O)Nc3ccccc3)ccc2O[C@@H]1CN(C)Cc1ccc(Cl)c(Cl)c1`, for which the cytotoxicity call was “active”.
The result for `Cc1noc(C)c1NC(=O)Nc1ccc2c(c1)C(=O)N([C@H](C)CO)C[C@H](C)[C@H](CN(C)Cc1ccc(C(F)(F)F)cc1)OCCCC[C@H](C)O2` reads “inactive”.
For `C[C@H]1CN([C@@H](C)CO)C(=O)Cc2cc(NS(C)(=O)=O)ccc2O[C@@H]1CN(C)C(=O)Nc1ccc2c(c1)OCO2` the value was “inactive”.
With `C[C@@H]1CN([C@H](C)CO)C(=O)Cc2cc(NC(=O)Nc3ccc4c(c3)OCO4)ccc2O[C@@H]1CN(C)C(=O)Nc1cccc2ccccc12`, the cytotoxicity call was “inactive”.
On to `COc1c(O)cc2oc3cc(O)c(CC=C(C)C)c(O)c3c(=O)c2c1CC=C(C)C` [alpha-MANGOSTIN ], for which the cytotoxicity call was “active”.
In the case of `C[C@@H]1CN([C@@H](C)CO)C(=O)c2cc(NC(=O)Nc3ccc(F)cc3)ccc2O[C@@H]1CN(C)Cc1ccc(-c2ccccc2)cc1`, the cytotoxicity call is “active”.
With `CCc1c(O)cc(O)c(C(=O)c2ccc(OCCN3CCOCC3)c(OC)c2)c1CC(=O)N(CCOC)CCOC`, the cytotoxicity call is “active”.
As to `O=C(O)c1ccc(O)c(O)c1O`, the cytotoxicity call is “inactive”.
For the compound `C[C@@H]1CCCCO[C@@H](CN(C)C(=O)Nc2cccc3ccccc23)[C@@H](C)CN([C@@H](C)CO)C(=O)c2cc(NC(=O)Nc3ccc(C(F)(F)F)cc3)ccc2O1`, the cytotoxicity call is “active”.
With `CC(C)NC(=O)Nc1ccc2c(c1)C(=O)N(C)[C@H]1CC[C@H](CC(=O)NCc3ccc(F)cc3)O[C@H]1CO2`, the cytotoxicity call was “inactive”.
As for `CCC(=O)Nc1ccc2c(c1)OC[C@@H](C)N(C(=O)CN1CCOCC1)C[C@@H](C)[C@@H](OC)CN(C)C2=O`, the cytotoxicity call was “inactive”.
With `C[C@@H]1CCCCO[C@H](CN(C)C(=O)Nc2cccc3ccccc23)[C@H](C)CN([C@H](C)CO)C(=O)c2cc(NC(=O)C3CCCCC3)ccc2O1`, the cytotoxicity call was “inactive”.
For the compound `C=c1ccc(C)cc1=C1NN=C(NC(=O)c2ccc(S(=O)(=O)N(CCOC)CCOC)cc2)O1`, the cytotoxicity call is “active”.
For the compound `CC(C)NC(=O)N(C)C[C@@H]1Oc2ccc(NC(=O)C3CCCCC3)cc2C(=O)N([C@H](C)CO)C[C@@H]1C`, the cytotoxicity call is “inactive”.
Take `CNC[C@H]1OCCCC[C@@H](C)Oc2ccc(NC(=O)c3ccncc3)cc2C(=O)N([C@@H](C)CO)C[C@H]1C`: the cytotoxicity call is “inactive”.
Take `C[C@H]1CN([C@@H](C)CO)C(=O)CCCn2nncc2CO[C@@H]1CN(C)C(=O)Nc1ccc(N2CCCCC2)cc1`: the cytotoxicity call was “inactive”.
In the case of `Cc1cc(C)c(NC(=O)CN(CC(=O)O)CC(=O)O)c(C)c1Br`, the cytotoxicity call was “inactive”.
Regarding `O=C(C[C@H]1C[C@@H]2c3cc(NS(=O)(=O)c4ccc(F)cc4)ccc3O[C@@H]2[C@H](CO)O1)NC1CCCCC1`, the cytotoxicity call was “inactive”.
For the compound `NCC[C@H]1CC[C@@H](NC(=O)c2ccccc2F)[C@@H](CO)O1`, the cytotoxicity call is “inactive”.
With `Cc1ccc(S(=O)(=O)N(C)C[C@@H]2Oc3ccc(NS(=O)(=O)c4ccc(F)cc4)cc3CC(=O)N([C@@H](C)CO)C[C@@H]2C)cc1`, the cytotoxicity call is “inactive”.
For `C=CCC[C@H](Cc1ccc(F)cc1)C(=O)O[C@H](CNC(=O)[C@@H](CC=C)CC(=O)N[C@@H](CO)Cc1ccccc1)c1ccccc1` the value was “inactive”.
Take `C[C@H]1CN([C@@H](C)CO)C(=O)c2cc(NC(=O)Nc3ccc(C(F)(F)F)cc3)ccc2O[C@@H]1CN(C)S(=O)(=O)c1ccc(F)cc1`: the cytotoxicity call is “inactive”.
On to `NC(=O)CSc1ncn(-c2ccccc2)n1`, for which the cytotoxicity call is “inactive”.
Turning to `Cc1cc(Oc2ccnc3cc(Cl)ccc23)ccc1Cl`, the cytotoxicity call is “inactive”.
The result for `C[C@@H]1CN([C@@H](C)CO)C(=O)c2cc(NS(=O)(=O)c3ccc(Cl)cc3)ccc2O[C@@H](C)CCCCO[C@H]1CN(C)CC1CCCCC1` reads “inactive”.
Turning to `C[C@@H]1CCCCO[C@H](CN(C)Cc2ccccc2)[C@H](C)CN([C@H](C)CO)C(=O)c2cc(NC(=O)Nc3cccc4ccccc34)ccc2O1`, the cytotoxicity call is “active”.
As to `COc1ccc(NC(=O)N(C)C[C@@H]2OCCCC[C@@H](C)Oc3ccc(NC(=O)Cc4ccccc4)cc3C(=O)N([C@@H](C)CO)C[C@H]2C)cc1`, the cytotoxicity call was “inactive”.
For `O=C(N[C@H]1CC[C@@H](CC(=O)N2CCOCC2)O[C@@H]1CO)c1ccc2c(c1)OCO2`, the cytotoxicity call was “inactive”.
The result for `CCC[C@@H]1C[C@@H](C(=O)N[C@H]([C@H]2O[C@H](SC)[C@H](O)[C@@H](O)[C@H]2O)[C@@H](C)Cl)N(C)C1` reads “inactive”.
For the compound `O=C(C[C@H]1C[C@@H]2c3cc(NS(=O)(=O)c4ccc(F)cc4)ccc3O[C@@H]2[C@@H](CO)O1)NCc1cccc(F)c1`, the cytotoxicity call is “inactive”.
As to `CCn1c(-c2nonc2N)nc2cncc(C(=O)N3CC[C@H](N)C3)c21`, the cytotoxicity call was “active”.
For the compound `C[C@H](CO)N1C[C@H](C)[C@@H](CN(C)C(=O)Cc2ccncc2)Oc2ncc(C#CC3(O)CCCC3)cc2C1=O`, the cytotoxicity call was “inactive”.
`COc1ccc(NC(=O)Nc2ccc3c(c2)C(=O)N([C@@H](C)CO)C[C@H](C)[C@@H](CN(C)CC2CCCCC2)O3)cc1`: the cytotoxicity call was “inactive”.
As for `CC(=O)O[C@H]1CC(C)(C)C[C@H]2[C@]13CO[C@@]21CC[C@H]2[C@@]4(C)CC[C@H](O[C@@H]5OC[C@H](O[C@@H]6O[C@H](CO)[C@@H](O)[C@H](O)[C@H]6O[C@@H]6OC[C@@H](O[C@@H]7O[C@H](CO)[C@@H](O)[C@H](O)[C@H]7O)[C@H](O)[C@H]6O)[C@H](O)[C@H]5O[C@@H]5O[C@H](CO)[C@@H](O)[C@H](O)[C@H]5O)[C@@](C)(CO)[C@@H]4CC[C@@]2(C)[C@]1(C)C[C@H]3O`, the cytotoxicity call was “active”.
